A number with no mark means an inactive call. Activity calls are given as the source filed them. Cut-off read from the data, not from the text of the source: active = inhibition above about 36%; inactive = the rest.
test system: transactivating tegument protein VP16 (Human herpesvirus 1); experiment: VP16 transactivation reporter inhibitors, counter-screen for SRC2 inhibitor project, cell-based, luminescence, single concentration (AID 652007); settings: cell-based VP16 transactivation luciferase reporter, at 8.9 µM, active compounds read high

| Compound | inhibition |
| --- | --- |
| Cc1nc(SCc2cccc(C(=O)O)c2)nc2c1CCCC2 | 4.6% |
| Cn1c(=O)c2[nH]c(CCCc3ccc([N+](=O)[O-])cc3)nc2n(C)c1=O | -19.8% |
| Cc1ccc(C)c(OCc2ccc(C(=O)Nc3ccc([N+](=O)[O-])cn3)o2)c1 | 8.86% |
| CC(=O)O[C@@H]1C[C@H]2C(C)(C)C(=O)C=C[C@]2(C)[C@H]2CC[C@@]3(C)[C@H](c4ccoc4)OC(=O)[C@H]4O[C@]43[C@@]21C | 35.9% (active) |
| Nc1ccc(Oc2ccc3c(c2)C(=O)N(CC2CCCO2)C3=O)cc1 (stereo not given) | -45.6% |
| CCOc1ccc(-c2cc(CCCC(=O)NCCc3ccccc3)no2)cc1 | 6.55% |
| COc1ccccc1-c1cn[nH]c1-c1ccc(O)cc1O | 1.82% |
| O=C(NC(=S)Nc1cccc2cc(O)ccc12)c1ccccc1Br | 2.57% |
| CCN(CC)c1ccc(NC(=O)CCCCC(=O)Nc2ccc(N(CC)CC)cc2)cc1 | 16.2% |
| Cc1cc(C2=NNC(=NC3CC3)SC2)c(C)n1-c1ccccc1 | 83.2% (active) |
| Cc1nc(S(=O)(=O)N(C)c2ccccc2)c(C#N)c(C)c1Cl | 3.59% |
| Cc1nc2cc(-c3ccccc3)sc2c(=O)n1N | 22.3% |
| CCCOc1ccc(C(=O)C(CN2CCOCC2)c2ccccc2)cc1 (stereo not given) | 14% |
| COc1ccc(N2CCN(C(=O)CCCCCn3c(=S)[nH]c4ccc(N5CCOCC5)cc4c3=O)CC2)cc1 | -3.27% |
| O=C1NC(c2ccccc2)Cc2ccncc21 (stereo not given) | -6.21% |

From PubChem BioAssay
